JMJD2A Tudor: blocks the human JMJD2A Tudor domain. AlphaScreen JMJD2A-Tudor / H3K4me3 peptide binding. Potency, µM (series often up to 114 µM), for inactives: at the top dose activity change, negative = inhibition, hits mostly inhibitors. 4.4% of 390,000 active. AID 504339; note: % is set by controls: 0 for no effect and ±100 for the full control effect; nearly all actives have a fitted effect of over 50% in size
Target sequence (O75164 whole entry, looked up, the tested form may be a part): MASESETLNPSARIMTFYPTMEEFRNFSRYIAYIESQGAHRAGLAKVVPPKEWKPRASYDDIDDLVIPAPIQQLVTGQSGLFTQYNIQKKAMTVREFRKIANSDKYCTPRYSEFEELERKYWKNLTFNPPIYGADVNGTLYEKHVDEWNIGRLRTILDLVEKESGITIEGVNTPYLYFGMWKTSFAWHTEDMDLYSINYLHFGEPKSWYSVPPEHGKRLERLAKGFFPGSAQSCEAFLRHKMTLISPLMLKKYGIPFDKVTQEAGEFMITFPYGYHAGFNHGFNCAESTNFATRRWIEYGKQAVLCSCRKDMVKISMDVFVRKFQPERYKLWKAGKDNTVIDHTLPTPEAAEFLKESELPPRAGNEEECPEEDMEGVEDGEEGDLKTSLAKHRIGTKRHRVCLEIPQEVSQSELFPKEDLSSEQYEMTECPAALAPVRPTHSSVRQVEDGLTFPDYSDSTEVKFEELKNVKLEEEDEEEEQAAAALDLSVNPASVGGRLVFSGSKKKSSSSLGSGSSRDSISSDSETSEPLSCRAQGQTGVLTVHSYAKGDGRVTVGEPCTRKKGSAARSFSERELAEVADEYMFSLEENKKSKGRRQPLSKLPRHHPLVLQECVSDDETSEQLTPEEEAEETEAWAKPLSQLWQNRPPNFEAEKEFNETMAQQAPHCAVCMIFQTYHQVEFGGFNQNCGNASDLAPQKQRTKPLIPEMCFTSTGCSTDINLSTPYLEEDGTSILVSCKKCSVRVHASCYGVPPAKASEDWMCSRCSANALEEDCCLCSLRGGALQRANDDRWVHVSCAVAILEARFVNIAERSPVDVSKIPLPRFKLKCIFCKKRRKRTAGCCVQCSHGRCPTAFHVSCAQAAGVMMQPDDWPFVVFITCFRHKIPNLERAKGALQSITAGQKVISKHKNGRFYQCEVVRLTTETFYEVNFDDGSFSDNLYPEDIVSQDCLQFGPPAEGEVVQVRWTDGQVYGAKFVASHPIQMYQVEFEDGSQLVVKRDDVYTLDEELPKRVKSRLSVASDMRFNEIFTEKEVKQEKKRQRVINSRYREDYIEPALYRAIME
GLS inhibitor: glutaminase GLS (human) inhibition; 0.21% of 410,000 active; GLS enzymatic activity, qHTS titration; AID 624170; Potency, µM (series often up to 45.5 µM), for the others: at the top dose activity change, negative = inhibition, actives largely listed as inhibitors; note: % is set by controls: 0 for no effect and ±100 for the full control effect
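hKGA in 45 mM KH2PO4 pH 8.2, 0.02% Tween-20 with pin-transferred compounds; 1 mM L-glutamine (stock) plus glutamate oxidase/HRP/Amplex Red coupling added. Fluorescence read initially and after 30 min at RT.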
BAZ2B inh: blocks human BAZ2B; Q9UIF8; AlphaScreen BAZ2B-H3K14Ac peptide displacement; Potency, µM (highest dose often 114 µM), inactives show at the highest dose activity change, negative = inhibition, actives largely listed as inhibitors; 4.4% of 360,000 active; note: % is set by controls: 0 for no effect and ±100 for the full control effect; nearly all actives have a fitted effect of over 60% in size
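Multi-concentration screen (max 110 uM) measuring displacement of acetylated histone H3 peptide from BAZ2B by AlphaScreen, using 50 nM protein, 50 nM peptide and 10 ug/mL streptavidin donor plus Ni-chelate acceptor beads.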
HP1b chromo inh: HP1-beta chromodomain-methylated histone interaction inhibition; AID 540317; 0.56% of 390,000 active; Potency, µM (doses to about 114 µM), inactives show at the highest dose activity change, negative = inhibition, hits mostly inhibitors; P83916; AlphaScreen HP1-beta / biotin-H3K9me3 peptide binding; note: nearly all actives have a fitted effect of over 70% in size
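AlphaScreen: HP1-beta (50 nM) preformed 30 min with biotin-H3(1-18)K9me3 peptide (50 nM) in PBS pH 7.4, 0.01% Tween-20. Compound added for 30 min at RT, then streptavidin donor/nickel chelate acceptor beads (10 ug/mL) for 30 min.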
G9a block: blocks human histone lysine methyltransferase G9a; 8.8% of 350,000 active; AID 504332; G9a H3K9 monomethylation, AlphaScreen, 2 h; Potency, µM (series often up to 102 µM), inactives show at the top dose activity, negative = inhibition, usual class: inhibitors; note: % is set by controls: 0 for no effect and ±100 for the full control effect; nearly all actives have a fitted effect of over 75% in size
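Enzyme 20 nM + cpd, 15 min RT; add b-H3K9 pep 500 nM / SAM 20 uM; 2 h RT; anti-H3K9me1 Ab 0.5 ug/mL + SA donor / anti-rabbit acceptor beads 20 ug/mL each, 10 min; AlphaScreen read.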
An asterisk follows results filed as active; u = inconclusive; x = not tested or not shown; [ ] = dose if it differs, or a comment. In the library only some 10% were active in any assay of this set; here they are far more common. Calls come from the whole dose curve; as a rule, active = well fitted curve in the direction sought with a large enough effect; inconclusive = small, poorly fitted or top-dose-only effect, or another doubt; inactive = no such curve, though single readings can be large; an effect the other way counts as inactive or inconclusive. Potency is the fitted concentration of half-maximal effect.

SMILES	JMJD2A Tudor	GLS inhibitor	BAZ2B inh	HP1b chromo inh	G9a block
COc1ccc(CN2CN(S(=O)(=O)c3ccccc3)c3nc4ccccc4nc32)cc1	u	-1%	-38%	7%	-23%
C#CCOCCOCCOCCNc1nc(N2CCN(C(=O)Cn3cc(CCCN=C(N)N)nn3)CC2)nc(N2CCN(C(=O)[C@H]([C@@H](C)O)n3cc(CCCCN)nn3)CC2)n1	-12%	-2%	-12%	27%	7%[2.33 µM]
CCc1cccc(CC)c1NC(=S)/C(=C(\[O-])c1ccc(Cl)s1)[n+]1ccccc1	u	1%	u	-16%	45µM*
CCN1CCN(C(=O)c2ccc(CNS(=O)(=O)c3cccc(OC)c3)cc2)CC1	-11%	-1%	u	19%	45µM*
CCOC(=O)c1nnsc1NC(C)=O	-2%	-7%	12%	28%	-3%
Cc1cccc(CNC(=O)CCCN2C(=O)c3cccnc3Oc3ccccc32)c1	-1%	1%	-1%	26%	-2%[59 µM]
COCCN(C(=O)CN1CCc2ccccc2C1)c1c(N)n(Cc2ccccc2)c(=O)[nH]c1=O	-7%	2%	5%	31%	40µM*
COc1ccc(S(=O)(=O)NCC(c2ccc3c(c2)OCO3)N2CCOCC2)cc1 (stereo not given)	-13%	3%	-3%	7%	1%[0.501 µM]
CN1CCN(CCOc2ccc(Cl)c(Cl)c2)CC1	0.79µM*	1%	50µM*	16µM*	10µM*
CCN(CC)CCN(C(=O)c1ccc2c(c1)CCCC2)c1nc2ccc(F)cc2s1	-35%	6%	x	15%	50µM*
CC1(C)Cc2c(C#N)c(NCCc3ccccc3)nc(-c3ccco3)c2CO1	37%	-11%	0%	3%	-25%
O=C(O)c1ccc(CS(=O)(=O)c2ccc(Br)cc2)cc1	-2%	-3%	12%	43%	x
COc1ccc(C(=O)NC2(C(F)(F)F)NC(=O)N(CCCc3ccccc3)C2=O)cc1OC (stereo not given)	79µM*	-7%	-4%	-1%	3%
Cn1c(SCc2nn[nH]n2)nc2c1c(=O)n(Cc1ccccc1Cl)c(=O)n2C	-33%	11µM*	0%	23%	u
COC(=O)c1cc(=O)nc(NNC(C)=O)s1	x	30%	x	x	x
COc1cc(C2/C(=C(\O)c3ccc4c(c3)OCCO4)C(=O)C(=O)N2CCN2CCOCC2)cc(OC)c1OC (stereo not given)	u	0%	-12%	12%	x
S=C(NCc1ccco1)Nc1ccccn1	-28%	0%	u	34%	u
CCCCOc1ccc(C(=O)Nc2ccc3c(c2)CCCN3S(=O)(=O)c2ccc(C)cc2)cc1	-9%	2%	-14%	16%	-5%[59 µM]
O=C(NCCc1ccccc1)c1cnc2sc(N3CCCCCC3)nn2c1=O	-11%	-8%	-6%	7%	17%[59 µM]
COc1ccc(-c2[nH]c(-c3ccc(C)cc3)nc2SCC(=O)NC2CCCC2)cc1	u	-10%	u	-7%	50µM*
COc1ccc(C2C(=O)N(C3CCC(C)CC3)CC(=O)N2CCC2=CCCCC2)cc1OC (stereo not given)	-17%	3%	-12%	49%	-9%[59 µM]
COc1cc2[nH]c(=S)n(C3CCCC3)c(=O)c2cc1OC	1%	-17%	13%	31%	-6%[12.7 µM]
CC12CCC=CC1=C(C=O)C1C2CCC2(C)C(O)CCC12 (stereo not given)	-10%	3%	x	14%[57 µM]	x
Oc1ccc(C=NNC(=S)Nc2cccnc2)nc1	10µM*	39%	x	19%	x
Cc1ccc(OCC(=O)Nc2ccc(N3CCN(S(C)(=O)=O)CC3)cc2)cc1	-3%	-3%	-4%	10%	x
SMILES	JMJD2A Tudor	GLS inhibitor	BAZ2B inh	HP1b chromo inh	G9a block
COC(=O)c1ccccc1NC(=O)c1cc(-c2ccc(Cl)cc2)on1	-10%	1%	-2%	17%	3%[59 µM]
COc1ccc(-c2nc3ccc(C)cn3c2NCc2ccccc2)cc1SC1CCCCC1	79µM*	-22%	50µM*	34%	2%[2.33 µM]
CCOC(=O)N1CCN(C(=O)CCCn2c(=S)[nH]c3ccc(Br)cc3c2=O)CC1	-13%	4%	-9%	24%	10µM*
O=C(N/N=C\c1ccc(O)c([N+](=O)[O-])c1)c1ccccc1-n1cccc1	-21%	33%	-35%	-3%	10%[59 µM]
CCOc1ccc2nc(NC(=O)C34CC5CC(CC(NC(C)=O)(C5)C3)C4)sc2c1	-31%	0%	-14%	-4%	16µM*
O=C(O)c1cccc(Nc2ccc3nonc3c2[N+](=O)[O-])c1	-17%	-2%	-20%	21%	-2%
OCCN(CC#CC(O)(c1ccccc1)c1cccc(F)c1)CCO (stereo not given)	u	11%	79µM*	-5%	x
C/C(=N/N=C(/N)SCc1ccccc1)C(C)(C)C	-6%	-2%	-18%	41%	10µM*
O=C(CSc1ncc2c(n1)-c1ccccc1N(Cc1ccc(F)cc1)S2(=O)=O)NCc1ccccc1	-11%	5%	u	6%	5%[59 µM]
COc1cc2[nH]c(=S)n(CCN3CCOCC3)c(=O)c2cc1OC	32µM*	12%	u	-1%	u
COc1ccc2c(c1)OC(C)(C)C(c1ccccc1)C2c1ccc(OCCN2CCCC2)cc1 (stereo not given)	x	15%	x	x	u
CCn1ccnc1CN(C)Cc1cn(C)nc1-c1ccccc1F	-25%	-2%	u	21%	u
CC1CCCCC1NC(=O)c1ccc(CSc2nc3ccncc3[nH]2)cc1 (stereo not given)	-20%	0%	0%	33%	u
CC(=O)Nc1cc(NC(C)=O)cc(C(=O)N2CCCC3CCCCC32)c1 (stereo not given)	56µM*	u	50µM*	u	50µM*
CCS(=O)(=O)c1ccccc1C(=O)NC1CCCc2ccccc21 (stereo not given)	-6%	0%	-1%	-2%	40µM*
CC(C)c1ccc(C2N=C(N)Nc3nc4ccccc4n32)cc1 (stereo not given)	-11%	0%	-28%	51%	-7%[59 µM]
O=C(Nc1ncn[nH]1)c1cccc(F)c1	u	0%	50µM*	x	23%[2.33 µM]
COc1ccc(CC(=O)NNC(=O)CSc2nnc(Cc3ccc(OC)cc3)n2-c2ccccc2)cc1	-19%	-10%	5%	2%	10µM*
NCc1cc2c3c(c1)CCCN3CCC2	-11%	8%	50µM*	-1%	16µM*
Cc1ccc(CN(C)C(=O)C2CCCN2C(=O)c2cccs2)o1 (stereo not given)	-20%	4%	-23%	-3%	45µM*
